The results in this text go back to PubChem BioAssay (EPA / NIEHS).

“And” between values parts separate entries of the source, which are not always exact repeats. Equal entries are not always repeated. Some compounds were tested as several samples or in several runs, with calls that do not always agree. The source made the active and inactive calls. The calls were made as follows: active = hit-call score of the fitted dose curve at least 0.9, where 1 is the maximum; inactive = score below 0.9.

A short description of the experiment: ATG_DR4_LXR_CIS: Attagene CIS-FACTORIAL HepG2 Assay for human Liver X Receptor (LXR), DR4 submotif (AID 2282929). The note with it: HepG2 Attagene DR4 cis-reporter, mRNA transcription; actives raise or lower the signal. As to the method:
ATG_CIS is a cell-based, multiplexed-readout assay that uses HepG2, a human liver cell line, with measurements taken at 24 hours after chemical dosing in a 24-well plate.ATG_DR4_LXR_CIS is one of 52 assay component(s) measured or calculated from the ATG_CIS assay. It is designed to make measurements of mRNA induction, a form of inducible reporter, as detected with fluorescence intensity signals by Reverse transcription polymerase chain reaction (RT-PCR) and Capillary electrophoresis technology.Data from the assay component ATG_DR4_LXR_CIS was analyzed into 1 assay endpoint. This assay endpoint, ATG_DR4_LXR_CIS, was analyzed with bidirectional fitting relative to DMSO as the negative control and baseline of activity. Using a type of inducible reporter, measures of mRNA for gain or loss-of-signal activity can be used to understand the reporter gene at the transcription factor-level as they relate to the gene NR1H2 and NR1H3. Furthermore, this assay endpoint can be referred to as a primary readout, because this assay has produced multiple assay endpoints where this one serves a reporter gene function. To generalize the intended target to other relatable targets, this assay endpoint is annotated to the nuclear receptor intended target family, where the subfamily is non-steroidal.
Human liver HepG2 cells are transiently transfected with multiple reporter transcription units (MRTUs) in 6-well plates using FuGene 6 reagent (Roche; 3 ml FuGene/1 mg DNA). The MRTU constructs are regulated by a cis-regulating element (promoter). […] A major difference between the CIS and TRANS system is that in CIS activities of endogenous TFs are measured, whereas the TRANS assay evaluates changes in activities of exogenous, chimeric NR-Gal4 proteins. […] At the end of 24 hour incubation, total RNA was isolated using TriZol reagent (Invitrogen). The isolated RNA is then reverse-transcribed using oligo(dT) primer and Mo-MLV reverse transcriptase (Invitrogen) with DNAse I (Ambion) treatment for 30 min. The one-tenth of the produced cDNA was amplified by PCR using Taq DNA polymerase (Invitrogen) and two reporter sequence-specific primers. The PCR products were fluorescently labeled by primer extension with 6-arboxyfluorescein (6-FAM) 5'-labeled reporter sequence-specific primer (2 min at 95 C, 20 s at 68 C and 10 min at 72 C) and these products were digested with 5U of HpaI (New England Biolabs) for 2h at 37 C. The fragments were purified using Qiaquick PCR columns (Qiagen), analyzed on an ABI 3130xL genetic analyzer (Applied Biosystems) with peak positions identified by using a set of X-rhodamine (ROX)-labeled MapMarker1000 molecular weight standards (BioVentures). The raw capillary electrophoresis data was processed using Attagraph software (Attagene).
For `O=C(c1ccc(OCCN2CCCCC2)cc1)c1c(-c2ccc(O)cc2)sc2cc(O)ccc12`, the result was inactive; the AC50 was 20.3 µM (active) and 19.9 µM (active).
For `CC(C)(O)C(=O)c1ccc(OCCO)cc1`, the compound was called inactive.
In the case of `C=CCOCC(O)CO` (stereo not given), the outcome was inactive.
Same read-out and setting: the same measure for `CC/C=C\CCOC(C)OCC` (stereo not given): “inactive”.
Same read-out and setting: the result for `CC(C)COC(=O)c1ccccc1O` reads “inactive”.
On to `CCCCC/C=C\C=C\C(=O)OCC`, for which the AC50 is 55.1 µM (active).
For the compound `CCC(=O)OCC=Cc1ccccc1`, the outcome was inactive.
For the compound `CCCCCC#CC(=O)OC`, the call was inactive.
As to `COc1ccc(N)c(C)c1`, the call was inactive.
For `C=CCCCCCCCCC(=O)OCC`, the compound was called inactive.
`C#C[C@]1(O)CC[C@H]2[C@@H]3CCc4cc(O)ccc4[C@H]3CC[C@@]21C`: the compound was classed as inactive; the AC50 was 100 µM (active) and 34 µM (active).
For `CN(C)CCC=C1c2ccccc2CCc2ccccc21`, the AC50 is 27 µM (active).
Turning to `NC(=O)c1cnccn1`, the compound was classed as inactive.
The same measure, in the same setting: the result for `NC(=O)c1cccnc1` reads “inactive”; that for `COc1ccccc1NC(=O)CC(C)=O`, “inactive”.
For `C=CC(O)CCCCC` (stereo not given), the AC50 is 37.3 µM (active).
For `CCCCCCCCOC(C)=O`, the outcome was inactive.
Same read-out and setting: the same measure for `C=C(C)C(=O)OCCN(C)C`: “inactive”; for `CCOC(=O)C=Cc1ccccc1`: “inactive”.
Consider `O=S(=O)(O)c1cc(S(=O)(=O)O)c2c(N=Nc3ccccc3)c(O)ccc2c1`, for which the result was inactive.
As to `CC1(C)CC(=O)CC(C)(C)N1`, the compound was classed as inactive.
In the case of `CCCCCCCCCCO[C@@H]1O[C@H](CO)[C@@H](O)[C@H](O)[C@H]1O`, the AC50 was 125 µM (active).
As for `Nc1ccc(O)c(N)c1`, the compound was called inactive.
Consider `CC(=O)CC(=O)N(C)C`, for which the outcome was inactive.
`c1ccc(OCCOc2ccccc2)cc1`: the compound was classed as inactive.
Still for that read-out and setting: the result for `CC(C)(O)CCc1ccccc1` reads “inactive”; that for `CC(=O)c1ccc(C)cc1`, “inactive”; that for `CC(C)=CCCC(C)=CC(=O)O`, “inactive”.
Same read-out and setting: the result for `[Cl][Dy]([Cl])[Cl]` reads “inactive”.
Regarding `CC(=O)CCc1ccc(O)cc1`, the compound was called inactive.
`Cc1ccccc1S`: the AC50 was 75.5 µM (active).
`CCCCCCCCCCCCOCCOS(=O)(=O)O`: the outcome was inactive.
For `CCCCCCCCOS(=O)(=O)O`, the outcome was inactive.
Still for that read-out and setting: the result for `OCCCO` reads “inactive”.
Regarding `C[N+](C)(C)CCO`, the outcome was inactive.
Turning to `O=S1(=O)CC(Cl)(Cl)C(Cl)(Cl)C1`, the AC50 is 2.41 µM (active).
Take `CN(C)C(=O)Nc1ccccc1`: the compound was classed as inactive.
Turning to `O=c1cc(-c2ccc(O)cc2)oc2cc(O)cc(O)c12`, the AC50 was 7.83 µM (active).

By AC50 is commonly meant the concentration giving half of the maximal activity seen.
